# Bioassay records: PubChem BioAssay, National Center for Advancing Translational Sciences (NCATS)
# PI4K2A block: qHTS for small molecular inhibitors of PI4K2A | purified PI4K2A, ADP-Glo luminescence, 1 h; active compounds read low | Phosphatidylinositol 4-kinase type 2-alpha (Homo sapiens), Q9BTU6 | AID 1346378, 2018 | activity change, negative = inhibition, % at 76.9 µM | 0.13% of 420,000 active; in the data active = activity change below about -50%; inconclusive = mostly about -30% to -49%;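 also: -100% = wells without enzyme as full effect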
#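 PI4K2A activity was measured by ADP-Glo luminescence: enzyme (4 ug/mL stock) and phosphatidylinositol (1.2 mM stock) in Tris pH 7.5/MgCl2/EGTA/Triton X-100 buffer were reacted with ATP (300 microM stock) for one hour at ambient temperature.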
# GCN5L2 inh: qHTS Assay for Inhibitors of GCN5L2; Histone acetyltransferase KAT2A (Homo sapiens), Q92830; GCN5L2 HAT assay, ThioGlo1 CoA-SH fluorescence; Potency, µM (top dose mostly 58.9 µM), for the others: top-dose activity change, negative = inhibition, hits mostly inhibitors; 0.21% of 390,000 active; also: potency is read from the fitted curve at half-maximal effect
# Target sequence (Q92830 whole entry, looked up): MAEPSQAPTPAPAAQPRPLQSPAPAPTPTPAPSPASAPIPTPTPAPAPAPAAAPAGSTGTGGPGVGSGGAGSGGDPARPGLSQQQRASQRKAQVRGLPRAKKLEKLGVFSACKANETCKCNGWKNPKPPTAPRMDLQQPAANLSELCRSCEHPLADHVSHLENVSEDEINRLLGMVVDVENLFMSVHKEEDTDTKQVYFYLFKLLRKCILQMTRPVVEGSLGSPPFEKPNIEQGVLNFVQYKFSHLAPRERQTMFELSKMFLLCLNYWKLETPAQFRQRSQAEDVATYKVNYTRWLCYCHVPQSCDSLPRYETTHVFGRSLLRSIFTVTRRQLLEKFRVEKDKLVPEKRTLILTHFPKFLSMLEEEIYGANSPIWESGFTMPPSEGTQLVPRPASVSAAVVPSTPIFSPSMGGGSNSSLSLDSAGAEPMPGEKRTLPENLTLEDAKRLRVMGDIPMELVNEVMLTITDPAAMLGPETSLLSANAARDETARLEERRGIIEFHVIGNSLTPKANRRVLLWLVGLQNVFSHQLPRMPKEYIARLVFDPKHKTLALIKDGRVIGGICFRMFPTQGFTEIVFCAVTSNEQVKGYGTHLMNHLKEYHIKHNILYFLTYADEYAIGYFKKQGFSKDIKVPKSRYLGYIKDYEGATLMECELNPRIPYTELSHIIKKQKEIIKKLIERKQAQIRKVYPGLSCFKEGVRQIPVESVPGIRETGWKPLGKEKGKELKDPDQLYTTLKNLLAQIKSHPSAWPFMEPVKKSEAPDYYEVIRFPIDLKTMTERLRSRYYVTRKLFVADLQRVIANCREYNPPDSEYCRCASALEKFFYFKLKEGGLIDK
#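 Preincubate 20nM GCN5L2 with compound 15 min, RT → add 50uM ThioGlo1 + 75uM H3(1-25) + 70uM acetyl-CoA → read fluorescence 0 and 20 min. Primary qHTS; fluorescent artifacts likely.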
# PLK1 PBD inh: qHTS for Inhibitors of PLK1-PDB (polo-like kinase 1 - polo-box domain): Primary Screen; Plk1 PBD binding of FITC phosphopeptide, fluorescence polarization; Potency, µM, for the others: max response, negative = inhibition, usual class: inhibitors; 2.8% of 360,000 active; Serine/threonine-protein kinase PLK1 (Homo sapiens), P53350; also: potency is read from the fitted curve at half-maximal effect; series mostly up to about 57 µM; nearly all actives have a fitted effect of over 65% in size
# GLS inh: qHTS for Inhibitors of Glutaminase (GLS); Glutaminase kidney isoform, mitochondrial (Homo sapiens), O94925; GLS enzymatic activity, qHTS titration; Potency, µM (titrated, usually from 45.5 µM), for the others: top-dose activity change, negative = inhibition, usual class: inhibitors; 0.21% of 410,000 active; also: potency is read from the fitted curve at half-maximal effect
#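 Assay buffer: 45 mM KH2PO4 pH 8.2, 0.02% Tween-20. hKGA acts on L-glutamine (1 mM solution added); product glutamate is reported by an oxidase/peroxidase Amplex Red coupling, with fluorescence taken at baseline and 30 min.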
# VDR inh: Inhibitors of the vitamin D receptor (VDR): qHTS; Vitamin D3 receptor (Homo sapiens), P11473; Potency, µM, for the others: max response, negative = inhibition, actives largely listed as inhibitors; AID 504847, 2011; VDR-SRC2-3 peptide fluorescence polarization, 2 h; 0.93% of 400,000 active; also: potency is read from the fitted curve at half-maximal effect
#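 The screen uses fluorescence polarization to detect compounds that interfere with recruitment of the SRC2-3 coactivator peptide to VDR; plates are read after 2 h at room temperature.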
# * hit, by the source's call; ? = inconclusive; . = no result shown; ! = not confirmed by another sample; [ ] = remark or other dose. The list is not random: actives were taken first. Their share in the collection is about 3.1%. Unless noted, calls follow the shape of the dose curve; as a rule, active = well fitted curve in the direction sought with a large enough effect; inconclusive = small, poorly fitted or top-dose-only effect, or another doubt; inactive = no such curve, though single readings can be large; an effect the other way counts as inactive or inconclusive. Unless noted, % is scaled to controls: 0 for no effect and ±100 for the full control effect.
SMILES,PI4K2A block,GCN5L2 inh,PLK1 PBD inh,GLS inh,VDR inh
Cc1ccc(S(=O)(=O)N2[C@@H](c3ccc(C(C)(C)C)cc3)C(C(=O)O)=CC[C@H]2c2ccc(Cl)c(Cl)c2)cc1,5.8,?,26.7µM*,-1.9%,2.3%
O=C(O)c1ccc(Nc2nc(-c3ccccc3)nc3ccccc23)cc1,-1.3,-7.4%,18.9µM*,58.2%,79.4µM*
COc1ccc(OC)c(C(c2nnnn2CC2CCCO2)N2CCN(C)CC2)c1 (stereo unspecified),-3.2,-6.9%,0.4%,4.4%,-4.7%
COc1ccc(CCC(=O)NCc2ccc3c(c2)OCO3)cc1,-1.4,-1.3%,-25.3%,-29.3%,31.1%
CCOC(=O)c1cc2c(=O)n3ccccc3nc2n(Cc2ccco2)c1=NC(=O)c1ccc(Br)cc1,-16.8,-16.2%,.,1.1%,89.1µM*
CN(O)/C=N/C(=S)Nc1ccc(Cl)cc1Cl,2.0,-3.3%,29.9µM*,6.8%,?
COc1ccc(S(=O)(=O)Nc2ccc(O)c3ccccc23)cc1,-16.2,-13.5%,26.7µM*,9.1%,?
O=C(CCn1c(=O)c2cccn2c2cccnc21)NCc1ccccc1F,10.0,-1.5%,.,-7.7%,6.1%
CC(=O)C(Cc1ccccc1)(Cc1ccccc1)C(C)=O,7.1,-11.8%,-5.7%,11.3%,17.1%
COc1ccc(Cl)c2sc(N(CCN(C)C)C(=O)CCS(=O)(=O)c3ccc(C)cc3)nc12,2.6,11.9%,-2.1%,1.0%,-6.3%
Cc1ccc(C)c(S(=O)(=O)Nc2ccc(C(N)=O)cc2)c1,2.6,2.2%,-11.7%,0.0%,12.8%
CC(C)OP(=O)(CP(=O)(OC(C)C)OC(C)C)OC(C)C,0.0,.,.,.,.
Cc1coc2cc3oc(=O)c(CC(=O)NCc4cccc(Cl)c4)c(C)c3cc12,1.3,-5.4%,.,-12.3%,10.0%
COC(=O)Nc1ccc(SCC(=O)c2cccc([N+](=O)[O-])c2)cc1,-4.2,-8.3%,13.4µM*,1.9%,?
NS(=O)(=O)c1ccc(NC(=O)CN2CCN(S(=O)(=O)c3ccc(F)cc3)CC2)cc1,-2.6,-3.9%,4.74µM*,?,?
C=C1[C@@H]2CC[C@H](C2)C1(C)C,.,-12.5%,.,-2.5%,-2.0%
O=C(COc1ccc([N+](=O)[O-])cc1)N1CCC(c2nc3ccccc3s2)CC1,4.4,-8.9%,.,-4.8%,12.5%
Cc1cc(NS(=O)(=O)c2ccc(Nc3nc(-c4sc(N)nc4C)cs3)cc2)no1,?,-6.7%,29.9µM*,?,?
Cc1sc(NC(=O)c2cccs2)c(C(N)=O)c1C,-1.4,-3.3%,21.2µM*,-0.3%,-20.2%
C=CCC(NCc1ccccc1)c1ccc(C)o1 (stereo unspecified),-14.0,.,10.6µM*,-2.2%,-22.7%
O=C(Cc1ccccc1)NC1(O)C(=O)c2ccccc2C1=O,?,-16.8%,-15.2%,-2.5%,35.5µM*
COc1ncc2nc(-c3ccccc3)c(=O)n(CCC#N)c2n1,.,-11.6%,.,.,0.7%
COc1cc(CNc2ccc(N3CCCC3)cc2)ccc1OCc1ccccc1,-4.8,40.4%,-18.0%,23.9%,35.5µM*
CCOc1cc(C(N)=O)cc(OCC)c1OCC,-0.6,-6.4%,-1.6%,5.1%,-5.4%
Cc1cc(C)n(Cc2ccc(C(=O)O)cc2)n1,-0.6,0.0%,-2.7%,0.6%,-0.1%
CC1=C(SCCC#N)S/C(=C2\SC(C)=C(SCCC#N)S2)S1,4.2,-19.5%,11.9µM*,10.9%,-100.0%
